Compounds with a hit are over-represented: about 0.47% of the library has one in this group of screens.
Mito fusion yeast – blocks mitochondrial division or promotes mitochondrial fusion; S. cerevisiae fusion-defective mutant growth rescue, CellTiterGlo 48 h; Potency, µM (doses to about 46.1 µM), most hits filed as activators; AID 485298; hit rate 0.23% among 320,000; also: nearly all actives have a fitted effect of over 45% in size
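Luminescent cell viability in 1536-well qHTS format served as the measure of rescued growth in ts fusion-mutant S. cerevisiae cultured on non-fermentable YPEG for 48 hours at 37C.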
N370S GC – inhibitors or activators of N370S glucocerebrosidase for Gaucher disease. N370S GC spleen homogenate, 4MU-glucoside fluorescence. Potency, µM (titrated, usually from 59.4 µM), usual class: inhibitors. hit rate 0.092% among 330,000. AID 2101
AT treatment – potential ataxia-telangiectasia treatments restoring KAP-1 phosphorylation. F2112 A-T fibroblasts, KAP-1 phosphorylation AlphaLISA; neocarzinostatin DNA damage 30 min before lysis. Potency, µM (titrated, usually from 57.5 µM), usual class: activators. hit rate 0.19% among 320,000. AID 485349; also: nearly all actives have a fitted effect of over 45% in size
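ATM-like activity read as KAP-1 phosphorylation via AlphaLISA donor/acceptor antibody pairs after lysis and 6 hr at 25C. Cells were ATM-null patient fibroblasts (F2112, hTERT), dosed 60 min, then exposed to the DSB inducer NCS for 30 min.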
Eya2 inh – blocks the phosphatase activity of human Eya2; hit rate 0.006% among 330,000; Potency, µM (titrated, usually from 76.9 µM), hits mostly inhibitors; O00167; recombinant Eya2, OMFP fluorescence dephosphorylation (OMFP is methylfluorescein phosphate)
Target sequence (O00167 whole entry, looked up): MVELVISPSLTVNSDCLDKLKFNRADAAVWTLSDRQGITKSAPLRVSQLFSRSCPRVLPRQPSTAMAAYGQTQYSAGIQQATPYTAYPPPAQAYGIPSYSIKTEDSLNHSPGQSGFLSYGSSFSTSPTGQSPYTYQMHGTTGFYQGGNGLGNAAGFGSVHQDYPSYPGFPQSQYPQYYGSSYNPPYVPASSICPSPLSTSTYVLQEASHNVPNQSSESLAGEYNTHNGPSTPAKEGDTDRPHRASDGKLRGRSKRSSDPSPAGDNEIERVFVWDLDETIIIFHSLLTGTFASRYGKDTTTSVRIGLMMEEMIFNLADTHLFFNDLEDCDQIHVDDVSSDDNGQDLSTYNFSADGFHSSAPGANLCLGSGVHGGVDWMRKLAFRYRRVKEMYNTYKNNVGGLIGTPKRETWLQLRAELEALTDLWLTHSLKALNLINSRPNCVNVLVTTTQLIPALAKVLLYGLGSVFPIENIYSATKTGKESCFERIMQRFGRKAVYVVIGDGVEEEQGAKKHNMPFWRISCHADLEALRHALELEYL
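Eya2 (0.2 uM) preincubated 10 min at ambient with compound, then OMFP substrate added at 50 uM; 10 min reaction in 50 mM HEPES pH 7.5, 50 mM NaCl, 5 uM MgCl2, 0.05% BSA, 1 mM DTT. Fluorescence read at Ex 485/Em 525 nm.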
Each line names hits and unclear results; the compound was inactive in the other large screens; ! = not confirmed by another sample. Calls follow the shape of the dose curve; as a rule, active = well fitted curve in the direction sought with a large enough effect; inconclusive = small, poorly fitted or top-dose-only effect, or another doubt; inactive = no such curve, though single readings can be large; an effect the other way counts as inactive or inconclusive.

Cc1c(CCC(=O)NCCCCCC(=O)O)c(=O)oc2cc3occ(-c4ccccc4)c3cc12	AT treatment 8.9µM
COc1cccc(/C=C2\SC(=S)N(NS(=O)(=O)c3ccc(C)cc3)C2=O)c1OC	Mito fusion yeast 5µM
Cc1ccc2sc(N(CCCN(C)C)C(=O)c3ccc(S(=O)(=O)N(C)C4CCCCC4)cc3)nc2c1C	N370S GC 20µM
COc1cc2c(C(=O)O)c(C)n(-c3ccccc3)c2c2ccccc12	N370S GC inconclusive, AT treatment inconclusive
O=C(NCCOC(=O)c1ccccc1)c1ccccc1	none (no result: N370S GC)
O=c1c2c3c(sc2nc(NCCO)n1CCc1ccccc1)CCCCC3	Mito fusion yeast 20µM
CN1CCN(Cc2nc3ccccc3c(=O)n2Cc2nc(-c3cccc([N+](=O)[O-])c3)cs2)CC1	none
CCCCN(CC)c1nc(-c2ccncc2)nc2ccccc12	Mito fusion yeast 18µM
COCCCn1c(C(=O)NC2CCCCC2C)cc2c(=O)n3cccc(C)c3nc21 (stereo unspecified)	none
CCCCOc1ccc(S(=O)(=O)Nc2ccc(NC(C)=O)cc2)cc1	none
CC1CC(C)CN(C(=O)c2cccc(S(=O)(=O)Nc3cc(C(F)(F)F)ccc3Cl)c2)C1 (stereo unspecified)	Mito fusion yeast 16µM
O=C(Oc1ccccc1C(=O)Nc1ccccc1)c1ccccc1Br	Mito fusion yeast 16µM
Cc1ccn2c(/C=N/OCc3ccc(F)cc3)c(-c3ccc(Cl)cc3)nc2c1	none
Cc1ccc(C)c(SCc2noc(C(=O)NC(C)C)c2C(=O)O)c1	none
c1ccc(-c2nc(NCc3cccnc3)c3ccccc3n2)cc1	N370S GC inconclusive
CCC[n+]1c2ccccc2cc2ccccc21	N370S GC inconclusive, AT treatment 40µM
Cc1c(C)c2c(c(C)c1O)CCC(C)(CN1CCN(c3cc(N4CCCC4)nc(N4CCCC4)n3)CC1)O2 (stereo unspecified)	none (no result: Mito fusion yeast, AT treatment, Eya2 inh)
COCCn1c(C)cc(C(=O)CSc2nnc3ccccn23)c1C	none
COc1cccc(-c2coc3c(C)c4oc(=O)c(CCC(=O)O)c(C)c4cc23)c1	none
O=C(/C=C/c1cccc(Cl)c1)Nn1c(-c2cccs2)nc2ccccc2c1=O	Mito fusion yeast 16µM, N370S GC inconclusive
Cc1[nH]c2ccccc2c1C(=O)CSc1nc2ccccc2c(=O)n1CCCN1CCOCC1	N370S GC 10µM
Cc1cccc(N2CCN(C(=O)COc3cccc4c3OC(C)(C)C4)CC2)c1C	Mito fusion yeast 16µM
COc1cccc(-c2coc3cc4oc(=O)c(CCC(=O)O)c(C)c4cc23)c1	Mito fusion yeast 22µM
C[C@H](NC(=O)OC(C)(C)C)C(=O)NCC1CCC(C(=O)N[C@@H](Cc2ccccc2)C(=O)O)CC1 (stereo partly specified)	AT treatment 3.5µM
CC(OC1=CC(=O)CCC1)C(=O)c1ccccc1 (stereo unspecified)	none
CCCn1cc(S(=O)(=O)c2ccc(Cl)cc2)c(=O)c2cc(OC)ccc21	none
CCCNC(=O)OCCC12CC3CC(CC(C3)C1)C2	AT treatment 32µM
COc1cc(/C=C(\C#N)C(=O)c2ccc(O)c(O)c2)cc(I)c1O	Mito fusion yeast 23µM!, N370S GC inconclusive, Eya2 inh inconclusive
CCOc1ccc(C(c2c(NC(=O)c3ccco3)sc(C)c2C)N2CCOCC2)cc1 (stereo unspecified)	Mito fusion yeast inconclusive (no result: N370S GC)
COc1ccc(N(CC(=O)Nc2cccc(F)c2)S(=O)(=O)c2c(C)[nH]c(=O)[nH]c2=O)cc1	N370S GC 11µM
Cc1ccc2nc(-c3ccc(N4C(=O)CC(N5CCN(CCO)CC5)C4=O)cc3)sc2c1 (stereo unspecified)	N370S GC 18µM
CCN(C(=O)COC(=O)c1c2c(nc3ccccc13)/C(=C/c1ccccc1)CC(C)C2)C1CCS(=O)(=O)C1 (stereo unspecified)	Mito fusion yeast 20µM
Cc1ccc(NC(=O)c2cc(-c3ccc(F)cc3)on2)cc1C	none
O=C1OCC2=C1C(c1ccc(F)cc1)Sc1ccccc1N2 (stereo unspecified)	N370S GC 18µM
COc1ccc(S(=O)(=O)N(C(=O)c2ccncc2)c2ccc3oc4c(c3c2)CCCC4)cc1	Mito fusion yeast 11µM
COc1ccc(C2C(C(C)=O)=C(C)Nc3ncnn32)cc1[N+](=O)[O-] (stereo unspecified)	none
COc1ccc(Oc2c(O)c3ccccc3n(C)c2=O)cc1	Mito fusion yeast inconclusive
COc1ccc(CNc2nc(-c3ccccc3)nc3ccccc23)cc1OC	N370S GC 14µM
CCC(C)Sc1ccc(-c2nc3ccc(C)cn3c2NC2CCCCC2)cc1 (stereo unspecified)	N370S GC inconclusive
O=C(/C=C/c1ccccc1)Nn1c(-c2cccs2)nc2ccccc2c1=O	Mito fusion yeast inconclusive, N370S GC inconclusive
CN(C)c1ccc(-c2nc(NC3CCNCC3)c3ccccc3n2)cc1	none (no result: Mito fusion yeast, AT treatment, Eya2 inh)
CCCCCCNC(=O)Nc1ccc(S(=O)(=O)Nc2ccc(CCNC[C@H](O)COc3ccc(O)cc3)cc2)cc1	N370S GC 7.9µM (no result: Mito fusion yeast, AT treatment, Eya2 inh)
Cc1sc(NC(=O)c2ccccc2)c(C(c2ccccn2)N2CCN(CCO)CC2)c1C (stereo unspecified)	none
CCC(C)NC(=O)C1CCCN(S(=O)(=O)c2ccc3c(c2)CC(C)N3C(=O)C2CC2)C1 (stereo unspecified)	none
COc1ccc(-c2cc(=O)oc3c(O)c(O)ccc23)cc1	none
CCOc1ccc(C2=Nc3ccccc3C(c3ccc(N4CCOCC4)cc3)=NN2)cc1	none
CCCC[n+]1c2ccccc2cc2ccccc21	N370S GC inconclusive, AT treatment inconclusive
COc1ccc(-c2cc(C(=O)Nc3ccc(C)c(C)c3)no2)cc1	AT treatment 13µM
CCCc1nnc(NC(=O)CCC(=O)O)s1	Mito fusion yeast 13µM
CCN(CC)CCOC(=O)c1ccc(N)cc1	none
C[C@H](Cc1ccc(O)c(O)c1)[C@@H](C)Cc1ccc(O)c(O)c1	Mito fusion yeast 13µM (no result: AT treatment)
O=C(/C=C/c1cccs1)Nc1cccc(NC(=O)/C=C/c2cccs2)n1	Mito fusion yeast 14µM
CCn1ccnc1CN(C)Cc1cn(C)nc1-c1ccccc1F	none
Fc1ccc(CNc2nc(-c3ccccc3)nc3ccccc23)cc1	N370S GC 14µM
CC1(C)O[C@@H]2C[C@H]3[C@@H]4CCC5=CC(=O)C=C[C@]5(C)[C@@]4(F)[C@@H](O)C[C@]3(C)[C@]2(C(=O)CO)O1	Mito fusion yeast 13µM
O=C(COc1ccccc1C(=O)Nc1ccccc1)c1ccc(Br)cc1	none
CC(C)C(=O)Nc1nc(-c2ccc(S(=O)(=O)N3CCOCC3)cc2)cs1	AT treatment 13µM
CCCCN(CC)CCCNC(=O)c1cn(CC(C)C)c(=O)c2c1c1ccccc1n2C	N370S GC inconclusive, AT treatment 25µM
COc1ccc(NC(=O)CSc2c3c(nc4cc(Cl)ccc24)CCCC3)cc1OC	AT treatment inconclusive

Bioassay records deposited in PubChem by National Center for Advancing Translational Sciences (NCATS).
